From publication PMC5700166

Legend:
Test in all cases: protein-binding microarray (PBM); PBM: ~300 nM protein, 6 mM HEPES pH 7.8, 80 mM KCl, 0.5 mM EDTA, 0.5 mM EGTA, 6% glycerol, 35 ng/ul poly-dIdC, 1% milk, 1 h, room temperature; Ap Aiptasia and Nv Nematostella (sea anemones) / Co Capsaspora / Aq Amphimedon (sponge) / Dm Drosophila / Hu human; RHD is the Rel homology domain; high values mean tight binding
Conditions in all cases: dsDNA, one strand shown
GST-Ap-NF-kB RHD = target: T1, GST-Ap-NF-kB RHD (Exaiptasia pallida (Aiptasia), UniProt A0A913YAJ5 2-422)
T1 sequence: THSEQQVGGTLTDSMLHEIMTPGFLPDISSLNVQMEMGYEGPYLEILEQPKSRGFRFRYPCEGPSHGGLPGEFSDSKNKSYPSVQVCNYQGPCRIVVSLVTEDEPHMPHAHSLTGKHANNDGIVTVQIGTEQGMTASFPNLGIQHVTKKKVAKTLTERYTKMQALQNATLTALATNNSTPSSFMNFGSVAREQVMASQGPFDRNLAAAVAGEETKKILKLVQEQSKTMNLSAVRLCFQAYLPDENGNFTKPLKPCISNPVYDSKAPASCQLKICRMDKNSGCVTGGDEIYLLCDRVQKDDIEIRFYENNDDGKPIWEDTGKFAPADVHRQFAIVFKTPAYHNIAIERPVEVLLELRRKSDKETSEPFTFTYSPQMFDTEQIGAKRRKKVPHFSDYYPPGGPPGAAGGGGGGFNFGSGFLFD

[1] = target: T2, GST-Nv-NF-kB (Cys allele) (Nematostella vectensis, UniProt E5G601 2-411)
T2 sequence: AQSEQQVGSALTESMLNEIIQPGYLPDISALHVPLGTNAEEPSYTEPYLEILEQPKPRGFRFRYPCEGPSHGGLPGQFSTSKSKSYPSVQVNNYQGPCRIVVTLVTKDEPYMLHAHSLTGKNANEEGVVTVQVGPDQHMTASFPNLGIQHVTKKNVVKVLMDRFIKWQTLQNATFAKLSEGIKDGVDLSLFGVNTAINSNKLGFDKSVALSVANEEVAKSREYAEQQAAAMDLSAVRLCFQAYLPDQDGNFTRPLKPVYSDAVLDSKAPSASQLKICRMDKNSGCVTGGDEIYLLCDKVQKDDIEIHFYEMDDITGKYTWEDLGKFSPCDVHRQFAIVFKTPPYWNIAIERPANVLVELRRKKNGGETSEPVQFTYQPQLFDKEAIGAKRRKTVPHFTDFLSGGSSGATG

GST-Co-NF-kB = target: T3, GST-Co-NF-kB (Capsaspora owczarzaki, UniProt F1ARL5 200-546)
T3 sequence: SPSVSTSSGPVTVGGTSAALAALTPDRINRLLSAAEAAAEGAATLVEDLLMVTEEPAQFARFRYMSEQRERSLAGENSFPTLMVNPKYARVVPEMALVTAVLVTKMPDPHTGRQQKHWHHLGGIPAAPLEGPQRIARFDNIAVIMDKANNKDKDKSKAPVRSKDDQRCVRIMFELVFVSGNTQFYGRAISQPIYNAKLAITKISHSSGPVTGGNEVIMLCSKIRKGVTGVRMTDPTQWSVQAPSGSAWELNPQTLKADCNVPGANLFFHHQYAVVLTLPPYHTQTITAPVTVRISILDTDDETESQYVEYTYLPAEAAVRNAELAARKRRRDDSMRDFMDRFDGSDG

GST-Dm-Relish = target: T4, GST-Dm-Relish (Drosophila melanogaster, UniProt Q94527 99-473)
T4 sequence: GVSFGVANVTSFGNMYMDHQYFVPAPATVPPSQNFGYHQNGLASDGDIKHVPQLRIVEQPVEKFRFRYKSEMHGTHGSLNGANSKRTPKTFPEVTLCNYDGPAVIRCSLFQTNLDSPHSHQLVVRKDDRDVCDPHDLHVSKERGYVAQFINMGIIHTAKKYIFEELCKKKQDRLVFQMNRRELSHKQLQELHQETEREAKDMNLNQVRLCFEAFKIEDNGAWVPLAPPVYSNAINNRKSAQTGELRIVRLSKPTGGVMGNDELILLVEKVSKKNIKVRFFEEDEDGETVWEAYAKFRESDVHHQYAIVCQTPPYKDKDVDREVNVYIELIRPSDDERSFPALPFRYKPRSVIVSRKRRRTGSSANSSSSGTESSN

GST-Aq-NF-kB = target: T5, GST-Aq-NF-kB (Amphimedon queenslandica, UniProt A9Y5G7 2-389)
T5 sequence: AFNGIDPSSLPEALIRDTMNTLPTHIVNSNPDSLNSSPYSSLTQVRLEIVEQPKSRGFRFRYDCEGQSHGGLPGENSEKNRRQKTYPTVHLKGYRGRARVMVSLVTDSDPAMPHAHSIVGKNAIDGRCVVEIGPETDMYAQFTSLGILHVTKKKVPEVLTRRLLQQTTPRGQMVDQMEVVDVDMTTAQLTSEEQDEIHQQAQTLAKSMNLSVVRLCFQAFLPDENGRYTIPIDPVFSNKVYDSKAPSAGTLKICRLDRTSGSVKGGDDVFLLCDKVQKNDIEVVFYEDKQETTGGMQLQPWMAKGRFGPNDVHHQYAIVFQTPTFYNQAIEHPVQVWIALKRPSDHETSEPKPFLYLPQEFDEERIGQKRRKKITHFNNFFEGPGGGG

Row | Sequence | binding signal (GST-Ap-NF-kB RHD) | binding signal [1] | binding signal (GST-Co-NF-kB) | binding signal (GST-Dm-Relish) | binding signal (GST-Aq-NF-kB)
1 | CCGATTAACATCAGGGAATCTCATGATGTTAATCGGGTCTTGATTCGCTTGACGCTGCTG | 2.33 z-score | 3.41 z-score | 1.96 z-score | 1.4 z-score | 3.46 z-score
2 | CCGATTAACATCAAGAATTCCCGTGATGTTAATCGGGTCTTGATTCGCTTGACGCTGCTG | 4.85 z-score | 6.36 z-score | 4.23 z-score | 4.9 z-score | 5.46 z-score
3 | CCGATTAACATCAAACACCCCCCTGATGTTAATCGGGTCTTGATTCGCTTGACGCTGCTG | 4.89 z-score | 4.54 z-score | 4.93 z-score | 5.5 z-score | 5.86 z-score
4 | CCGATTAACATCATACCCCCCCATGATGTTAATCGGGTCTTGATTCGCTTGACGCTGCTG | 4.97 z-score | 2.65 z-score | 5.26 z-score | 3.98 z-score | 3.92 z-score
5 | CCGATTAACATCAAGGCATTCCCTGATGTTAATCGGGTCTTGATTCGCTTGACGCTGCTG | 1.97 z-score | 2.56 z-score | 1.94 z-score | 2.53 z-score | 3.27 z-score
6 | CCGATTAACATCACACCCCCCCCTGATGTTAATCGGGTCTTGATTCGCTTGACGCTGCTG | 4.42 z-score | 3.24 z-score | 5.16 z-score | 4.99 z-score | 4.16 z-score
7 | CCGATTAACATCAAATACTTCCCTGATGTTAATCGGGTCTTGATTCGCTTGACGCTGCTG | 2.22 z-score | 3.32 z-score | 2.96 z-score | 2.69 z-score | 4.24 z-score
8 | CCGATTAACATCAAGTATTTCCCTGATGTTAATCGGGTCTTGATTCGCTTGACGCTGCTG | 3.79 z-score | 5.18 z-score | 4.22 z-score | 5.66 z-score | 5.42 z-score
9 | CCGATTAACATCAGAAAATCCCATGATGTTAATCGGGTCTTGATTCGCTTGACGCTGCTG | 4.49 z-score | 4.29 z-score | 1.54 z-score | 7.07 z-score | 4.36 z-score
10 | CCGATTAACATCACAAAACTCCCTGATGTTAATCGGGTCTTGATTCGCTTGACGCTGCTG | 4.94 z-score | 6.58 z-score | 2.13 z-score | 5.41 z-score | 6.32 z-score
11 | CCGATTAACATCACTACTTTCCCTGATGTTAATCGGGTCTTGATTCGCTTGACGCTGCTG | 3.07 z-score | 3.89 z-score | 3.41 z-score | 1.63 z-score | 3.68 z-score
12 | CCGATTAACATCACATTGTCCCCTGATGTTAATCGGGTCTTGATTCGCTTGACGCTGCTG | 4.03 z-score | 4.18 z-score | 4.12 z-score | 1.73 z-score | 3.26 z-score
13 | CCGATTAACATCAAAGTACCCCCTGATGTTAATCGGGTCTTGATTCGCTTGACGCTGCTG | 6.74 z-score | 4.38 z-score | 6.64 z-score | 4.39 z-score | 4.52 z-score
14 | CCGATTAACATCAAGGTACCCCCTGATGTTAATCGGGTCTTGATTCGCTTGACGCTGCTG | 5.83 z-score | 2.82 z-score | 4.58 z-score | 2.84 z-score | 3.11 z-score
15 | CCGATTAACATCAGGCCGTCCCCTGATGTTAATCGGGTCTTGATTCGCTTGACGCTGCTG | 4.92 z-score | 4.47 z-score | 1.48 z-score | 5.02 z-score | 5.74 z-score
16 | CCGATTAACATCAAGGAAACCCCTGATGTTAATCGGGTCTTGATTCGCTTGACGCTGCTG | 6.7 z-score | 4.95 z-score | 2.91 z-score | 7.36 z-score | 6.19 z-score
17 | CCGATTAACATCACATACTCCCCTGATGTTAATCGGGTCTTGATTCGCTTGACGCTGCTG | 4.4 z-score | 3.45 z-score | 3.69 z-score | 1.57 z-score | 3.42 z-score
18 | CCGATTAACATCAAAACAATCCCTGATGTTAATCGGGTCTTGATTCGCTTGACGCTGCTG | 2.49 z-score | 3.19 z-score | 1.41 z-score | 2.25 z-score | 4.66 z-score
19 | CCGATTAACATCAAAAAGGGAAATGATGTTAATCGGGTCTTGATTCGCTTGACGCTGCTG | 2.59 z-score | 5.91 z-score | 1.33 z-score | 1.31 z-score | 4.54 z-score
20 | CCGATTAACATCAAAAAACCCACTGATGTTAATCGGGTCTTGATTCGCTTGACGCTGCTG | 2.65 z-score | 2.49 z-score | 1.66 z-score | 5.49 z-score | 3.61 z-score
21 | CCGATTAACATCAGGATCTCCCCTGATGTTAATCGGGTCTTGATTCGCTTGACGCTGCTG | 7.91 z-score | 5.49 z-score | 4.26 z-score | 5.64 z-score | 6.38 z-score
22 | CCGATTAACATCAGGGAATGCACTGATGTTAATCGGGTCTTGATTCGCTTGACGCTGCTG | 1.84 z-score | 3.18 z-score | 1.11 z-score | 5.07 z-score | 4.84 z-score
23 | CCGATTAACATCAGGGGATTAGATGATGTTAATCGGGTCTTGATTCGCTTGACGCTGCTG | 4.5 z-score | 4.8 z-score | 2.75 z-score | 3.13 z-score | 3.91 z-score
24 | CCGATTAACATCAGGGGAGTAAATGATGTTAATCGGGTCTTGATTCGCTTGACGCTGCTG | 3.1 z-score | 3 z-score | 4.51 z-score | 1.91 z-score | 3 z-score
25 | CCGATTAACATCACACACCCCCCTGATGTTAATCGGGTCTTGATTCGCTTGACGCTGCTG | 4.13 z-score | 3.15 z-score | 3.85 z-score | 3.82 z-score | 3.48 z-score
26 | CCGATTAACATCACATTTTCCCATGATGTTAATCGGGTCTTGATTCGCTTGACGCTGCTG | 2.42 z-score | 3.68 z-score | 3.98 z-score | 1.33 z-score | 2.13 z-score
27 | CCGATTAACATCACGGGAACCCCTGATGTTAATCGGGTCTTGATTCGCTTGACGCTGCTG | 5.04 z-score | 2.85 z-score | 1.9 z-score | 9.89 z-score | 5.86 z-score
